# From PubChem BioAssay (NCATS)
# Values joined by “and” are separate entries in the source; they are usually repeats but may differ in a detail not shown here. Identical values can stand only once. Records with an inconclusive call do not appear. Entries that show only a call come without a potency. A structure can be active in one record and inactive in another. Active and inactive are the calls of the source. Calls follow the shape of the dose curve; as a rule, active = well fitted curve in the direction sought with a large enough effect; inconclusive = small, poorly fitted or top-dose-only effect, or another doubt; inactive = no such curve, though single readings can be large; an effect the other way counts as inactive or inconclusive.
# How the values were obtained:
# [1] = target: Catechol O-methyltransferase (Homo sapiens) (UniProt P21964); assay: Confirmatory Screen for Target Class Profiling of Small Molecule Inhibitors of Methyltransferases (AID 1745852); settings: MTase-Glo luminescence, SAH detection, recombinant enzyme; measured here: COMT max response; stronger effect = lower value
# [2] = target: Guanidinoacetate N-methyltransferase (Homo sapiens) (UniProt Q14353); assay: as above; settings: MTase-Glo luminescence, SAH detection, recombinant enzyme; activity change, negative = inhibition: at 57.3 µM (top of the series) unless noted
# [3] = target: Nicotinamide N-methyltransferase (Homo sapiens) (UniProt P40261); assay: as above; settings: MTase-Glo luminescence, SAH detection, recombinant enzyme; measured here: NNMT max response; stronger effect = lower value
# [4] = Primary qHTS for inhibitors of nuclear receptor binding SET domain protein 2 (NSD2) in an isogenic RCH-ACV NSD2 p.E1099K mutant (9B) (AID 1645876); settings: RCH-ACV NSD2 E1099K (9B) viability, CellTiter-Glo, 72 h; series mostly up to 44.9 µM; also: nearly all actives have a fitted effect of over 70% in size; also: potency is read from the fitted curve at half-maximal effect
# [5] = Primary qHTS for inhibitors of nuclear receptor binding SET domain protein 2 (NSD2) in an RCH-ACV wild type WT cells (2C) (AID 1645877); settings: RCH-ACV (leukaemia line) NSD2 WT (2C) viability, CellTiter-Glo, 72 h; series mostly up to 44.9 µM; also: nearly all actives have a fitted effect of over 70% in size; also: potency is read from the fitted curve at half-maximal effect
# Chain of Nicotinamide N-methyltransferase (Homo sapiens) (P40261 whole entry, looked up, the tested form may be a part): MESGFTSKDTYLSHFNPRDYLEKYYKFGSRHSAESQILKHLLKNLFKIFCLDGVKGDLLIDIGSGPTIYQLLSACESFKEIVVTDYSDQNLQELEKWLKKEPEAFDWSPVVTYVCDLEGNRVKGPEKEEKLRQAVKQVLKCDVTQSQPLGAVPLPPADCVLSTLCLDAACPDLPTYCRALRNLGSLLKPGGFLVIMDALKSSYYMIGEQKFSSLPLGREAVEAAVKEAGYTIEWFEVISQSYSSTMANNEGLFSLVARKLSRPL
# Chain of Catechol O-methyltransferase (Homo sapiens) (P21964 whole entry, looked up): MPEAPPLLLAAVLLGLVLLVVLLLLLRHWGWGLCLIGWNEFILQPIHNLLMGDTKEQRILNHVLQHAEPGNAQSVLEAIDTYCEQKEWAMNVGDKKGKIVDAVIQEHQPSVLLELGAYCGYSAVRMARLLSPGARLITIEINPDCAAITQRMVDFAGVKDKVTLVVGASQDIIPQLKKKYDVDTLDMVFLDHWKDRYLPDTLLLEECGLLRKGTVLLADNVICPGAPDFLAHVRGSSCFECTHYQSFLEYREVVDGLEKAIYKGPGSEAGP
compound,measurement,setting,value
COc1cc2c(cc1OC)CN(CCc1ccc(NC(=O)c3cccc4c(=O)c5cccc(OC)c5[nH]c34)cc1)CC2,activity,[1],-13%
same,"activity change, negative = inhibition",[2],-0.294%
same,activity,[3],-75.2%
CC(=O)Oc1ccccc1C(=O)O,Potency,[4],inactive
same,Potency,[5],inactive
Cc1[nH]c(=O)c(C#N)cc1-c1ccncc1,Potency,[4],inactive
same,Potency,[5],inactive
CC[C@H](Nc1ncnc2nc[nH]c12)c1nc2cccc(F)c2c(=O)n1-c1ccccc1,Potency,[4],164 nM (active) and 833 nM (active)
same,"activity change, negative = viability loss",[4],-6.84% [at 9.23 µM] (inactive)
same,Potency,[5],231 nM (active) and 1.18 µM (active)
same,"activity change, negative = cell killing",[5],-1.09% [at 9.23 µM] (inactive)
CCn1c(-c2nonc2N)nc2cnc(Oc3cccc(NC(=O)c4ccc(OCCN5CCOCC5)cc4)c3)cc21,Potency,[4],3.26 µM (active) and 662 nM (active)
same,Potency,[5],326 nM (active) and 417 nM (active)
Cc1c(CCOc2ccc(C(=O)O)cc2)c2cc(Cl)ccc2n1C(c1ccccc1)c1ccccc1,Potency,[4],inactive
same,Potency,[5],inactive
Cc1cc(SCc2sc(-c3ccc(C(F)(F)F)cc3)nc2C)ccc1OCC(=O)O,Potency,[4],inactive
same,Potency,[5],inactive
CC(C[N+](C)(C)C)OC(N)=O (stereo not given),Potency,[4],inactive
same,Potency,[5],inactive
NC(=O)C1CCCc2c1[nH]c1ccc(Cl)cc21 (stereo not given),Potency,[4],inactive
same,Potency,[5],inactive
c1ccc(-c2nn3c(c2-c2ccnc4cc(OCCN5CCOCC5)ccc24)CCC3)nc1,Potency,[4],16.6 µM (active)
COc1ccc2nc(S(=O)Cc3ncc(C)c(OC)c3C)[nH]c2c1 (stereo not given),Potency,[4],inactive
CN(C)c1ccc(Nc2nc(N)n(C(=O)c3c(F)cccc3F)n2)cc1,Potency,[4],1.48 µM (active)
Cn1cnc([N+](=O)[O-])c1Sc1ncnc2nc[nH]c12,Potency,[4],959 nM (active) and 1.19 µM (active) and 4.17 µM (active)
COc1ccccc1[C@H](c1cccc2ccccc12)[C@@](C)(C#N)C(=O)N1CCC(c2cccc(C(F)(F)F)c2)CC1,Potency,[4],inactive
same,Potency,[5],inactive
NCCc1ccc(O)c(O)c1,Potency,[4],inactive and 23.5 µM (active)
same,Potency,[5],inactive
OC(CCN1CCCCC1)(c1ccccc1)C1CC2C=CC1C2 (stereo not given),Potency,[4],inactive
CC(C)(C)NCC(O)c1ccc(O)c(CO)c1 (stereo not given),Potency,[4],inactive
same,Potency,[5],inactive
CC1(C)CNc2cc(NC(=O)c3cccnc3NCc3ccncc3)ccc21,Potency,[4],inactive
same,Potency,[5],inactive
CCCCNc1cc(C(=O)O)cc(S(N)(=O)=O)c1Oc1ccccc1,Potency,[4],inactive
same,Potency,[5],inactive
CC(C)OC(=O)C1=CN(C(=O)c2ccc(F)c(F)c2)CC(C)(C)c2c1[nH]c1ccccc21,Potency,[4],inactive
S=C(NCc1ccc2c(c1)OCO2)N1CCN(c2ncnc3c2oc2ccccc23)CC1,Potency,[4],13.2 µM (active)
Clc1cccc(Cl)c1NC1=NCCN1,Potency,[4],inactive
same,Potency,[5],inactive
OCCC#Cc1nc(-c2ccc(F)cc2)c(-c2ccncc2)n1CCCc1ccccc1,Potency,[4],16.4 µM (active) and 11.8 µM (active)
N#Cc1ccc(C(c2ccc(C#N)cc2)n2cncn2)cc1,Potency,[4],inactive
same,Potency,[5],inactive
O=C1CCCC2=C1C(c1[nH]ncc1Cl)N=C(Nc1nc3ccccc3o1)N2 (stereo not given),Potency,[4],inactive
same,Potency,[5],inactive
O=C(Nc1cccnc1)N1CCC(Cc2cccc(Oc3ccc(C(F)(F)F)cn3)c2)CC1,Potency,[4],6.49 µM (active) and 7.42 µM (active)
same,Potency,[5],5.25 µM (active)
C[C@]12CCC(=O)C=C1CC[C@@H]1[C@@H]2[C@@H](O)C[C@@]2(C)[C@H]1CC[C@]2(O)C(=O)CO,Potency,[4],inactive
same,Potency,[5],1.68 µM (active) and 296 nM (active)
CC(C)NCC(O)COc1ccc(COCCOC(C)C)cc1 (stereo not given),Potency,[4],inactive
same,Potency,[5],inactive
CO[C@@H]1[C@H](N(C)C(=O)c2ccccc2)C[C@H]2O[C@]1(C)n1c3ccccc3c3c4c(c5c6ccccc6n2c5c31)C(=O)NC4,Potency,[4],1.3 µM (active) and 1.05 µM (active)
same,Potency,[5],1.3 µM (active) and 525 nM (active)
O=c1[nH]c(-c2ccc(C(F)(F)F)cc2)nc2c1CSCC2,Potency,[4],inactive
Nc1ccc(S(=O)(=O)Nc2ccnn2-c2ccccc2)cc1,Potency,[4],inactive
O=C(O)CCc1ccc(NCc2cccc(Oc3ccccc3)c2)cc1,Potency,[4],inactive
same,Potency,[5],inactive
COc1ccc(CCN2CCN(CCCc3ccccc3)CC2)cc1OC,Potency,[4],inactive
COc1ccc(C2=N[C@H](c3ccc(Cl)cc3)[C@H](c3ccc(Cl)cc3)N2C(=O)N2CCNC(=O)C2)c(OC(C)C)c1,Potency,[4],18.6 µM (active)
same,Potency,[5],18.6 µM (active)
NCCCC(N)(C(=O)O)C(F)F (stereo not given),Potency,[4],inactive
same,Potency,[5],inactive
C#Cc1cccc(Nc2ncnc3cc(OCCOC)c(OCCOC)cc23)c1,Potency,[4],8.41 µM (active)
same,Potency,[5],9.44 µM (active)
CS(=O)(=O)Oc1ccc2c(NC(N)=O)c(C(=O)c3ccc(Cl)cc3Cl)oc2c1,Potency,[4],inactive
same,Potency,[5],inactive
COc1cc(F)c(F)c(Nc2ccc(I)cc2F)c1NS(=O)(=O)C1(C[C@H](O)CO)CC1,Potency,[4],18.3 µM (active) and 20.9 µM (active)
same,Potency,[5],25.8 µM (active) and 20.9 µM (active)
OC(CN1CCC(Cc2ccc(F)cc2)CC1)c1ccc(Cl)cc1 (stereo not given),Potency,[4],inactive
same,Potency,[5],inactive
